Reference: paper PMC7862700, “An all-to-all approach to the identification of sequence-specific readers for epigenetic DNA modifications on cytosine”

Experiments:
Assay in all cases: DAPPL (digital affinity profiling via proximity ligation, sequencing); 10 mM Tris-HCl pH 7.5, 50 mM NaCl, 1 mM DTT, 4% glycerol, room temperature, 30 min; GST-TFs on glutathione beads, 16-mer random dsDNA library, 0.1% formaldehyde crosslink after washing; high values mean tight binding
[1] = target: T1, FEV (Homo sapiens, UniProt Q99581 1-238); conditions: protein: recombinant; tags: N-terminal GST; dsDNA, one strand shown
T1 sequence: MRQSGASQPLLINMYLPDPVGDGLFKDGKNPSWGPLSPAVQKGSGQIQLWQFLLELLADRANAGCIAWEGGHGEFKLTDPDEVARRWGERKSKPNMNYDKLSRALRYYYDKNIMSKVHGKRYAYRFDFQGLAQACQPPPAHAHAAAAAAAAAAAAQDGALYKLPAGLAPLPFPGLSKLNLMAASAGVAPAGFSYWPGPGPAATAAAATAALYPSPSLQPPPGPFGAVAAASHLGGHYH
Summary of the method: (§1)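 In yeast, human transcription factors were expressed with a GST fusion, then pulled down on glutathione beads and given DNA barcodes. Pooled with a tag-only sample, they were exposed to 200 nmole of a 16-mer random double-stranded DNA library (Tris/NaCl/DTT/glycerol buffer, room temperature, 30 min), washed, crosslinked with 0.1% formaldehyde, proximity-ligated using BsaI/T4 ligase for 1 h at 37 °C, PCR-amplified and read on an Illumina NextSeq500. Each hexamer's frequency of reads for a factor, divided by the matching frequency for the tag-only sample, gives the binding signal.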

[2] = target: ETV5 (Homo sapiens, UniProt P41161 1-510); conditions: protein: recombinant; tags: N-terminal GST; dsDNA, one strand shown
ETV5, sequence (P41161 whole entry): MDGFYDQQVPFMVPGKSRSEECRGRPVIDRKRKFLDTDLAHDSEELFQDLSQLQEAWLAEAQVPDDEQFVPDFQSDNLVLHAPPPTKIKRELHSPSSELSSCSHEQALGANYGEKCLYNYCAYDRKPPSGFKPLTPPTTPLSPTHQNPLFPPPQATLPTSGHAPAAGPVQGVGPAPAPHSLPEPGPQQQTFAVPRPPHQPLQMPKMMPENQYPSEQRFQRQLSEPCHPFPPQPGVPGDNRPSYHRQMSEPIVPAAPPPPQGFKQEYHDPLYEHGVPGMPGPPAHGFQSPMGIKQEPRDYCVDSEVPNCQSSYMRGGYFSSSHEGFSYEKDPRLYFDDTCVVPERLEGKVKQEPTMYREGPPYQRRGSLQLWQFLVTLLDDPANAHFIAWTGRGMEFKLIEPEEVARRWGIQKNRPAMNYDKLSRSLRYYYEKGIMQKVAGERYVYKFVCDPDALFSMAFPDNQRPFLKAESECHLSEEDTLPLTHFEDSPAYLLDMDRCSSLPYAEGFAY
Summary of the method: as §1

[3] = target: HSF1 (Homo sapiens, UniProt Q00613 1-529); conditions: protein: recombinant; tags: N-terminal GST; chain copies: 3; dsDNA, one strand shown
HSF1, sequence (Q00613 whole entry): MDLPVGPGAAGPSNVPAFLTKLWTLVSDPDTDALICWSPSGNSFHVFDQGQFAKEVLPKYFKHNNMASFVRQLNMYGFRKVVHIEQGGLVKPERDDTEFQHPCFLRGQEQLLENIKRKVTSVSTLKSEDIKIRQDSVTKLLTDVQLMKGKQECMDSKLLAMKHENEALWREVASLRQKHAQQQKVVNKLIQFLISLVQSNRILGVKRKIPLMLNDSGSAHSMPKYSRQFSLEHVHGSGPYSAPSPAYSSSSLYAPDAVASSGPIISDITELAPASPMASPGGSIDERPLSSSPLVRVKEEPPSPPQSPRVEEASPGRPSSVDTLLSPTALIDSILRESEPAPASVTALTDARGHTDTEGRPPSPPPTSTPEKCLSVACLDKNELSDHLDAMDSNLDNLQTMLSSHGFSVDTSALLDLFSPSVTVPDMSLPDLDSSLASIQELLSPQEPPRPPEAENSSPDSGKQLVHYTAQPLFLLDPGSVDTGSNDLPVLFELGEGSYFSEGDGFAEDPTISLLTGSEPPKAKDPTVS
Summary of the method: as §1

[4] = target: T2, SPIC (Homo sapiens, UniProt Q8N5J4 1-248); conditions: protein: recombinant; tags: N-terminal GST; dsDNA, one strand shown
T2 sequence: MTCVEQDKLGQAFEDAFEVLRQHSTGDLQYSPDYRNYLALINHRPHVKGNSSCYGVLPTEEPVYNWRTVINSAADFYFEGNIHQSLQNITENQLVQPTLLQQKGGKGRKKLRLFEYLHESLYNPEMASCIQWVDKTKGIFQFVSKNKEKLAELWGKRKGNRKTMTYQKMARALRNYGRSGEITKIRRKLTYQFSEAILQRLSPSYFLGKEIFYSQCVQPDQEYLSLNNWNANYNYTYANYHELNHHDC
Summary of the method: as §1

[5] = target: T3, ELK4 (Homo sapiens, UniProt P28324-2 1-405); conditions: protein: recombinant; tags: N-terminal GST; dsDNA, one strand shown
T3 sequence: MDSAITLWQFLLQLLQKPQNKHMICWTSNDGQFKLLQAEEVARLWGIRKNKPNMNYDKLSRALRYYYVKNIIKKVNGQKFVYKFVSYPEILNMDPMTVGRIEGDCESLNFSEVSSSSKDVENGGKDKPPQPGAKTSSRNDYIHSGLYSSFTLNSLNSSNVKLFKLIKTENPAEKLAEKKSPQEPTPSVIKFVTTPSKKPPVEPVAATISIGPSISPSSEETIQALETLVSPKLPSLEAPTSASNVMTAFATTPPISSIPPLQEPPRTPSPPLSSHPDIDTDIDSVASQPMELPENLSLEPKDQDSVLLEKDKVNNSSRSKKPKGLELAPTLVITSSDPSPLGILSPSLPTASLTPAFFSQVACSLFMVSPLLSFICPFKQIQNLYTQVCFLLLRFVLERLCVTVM
Summary of the method: as §1

[6] = target: T4, ETV2 (Homo sapiens, UniProt O00321 1-342); conditions: protein: recombinant; tags: N-terminal GST; dsDNA, one strand shown
T4 sequence: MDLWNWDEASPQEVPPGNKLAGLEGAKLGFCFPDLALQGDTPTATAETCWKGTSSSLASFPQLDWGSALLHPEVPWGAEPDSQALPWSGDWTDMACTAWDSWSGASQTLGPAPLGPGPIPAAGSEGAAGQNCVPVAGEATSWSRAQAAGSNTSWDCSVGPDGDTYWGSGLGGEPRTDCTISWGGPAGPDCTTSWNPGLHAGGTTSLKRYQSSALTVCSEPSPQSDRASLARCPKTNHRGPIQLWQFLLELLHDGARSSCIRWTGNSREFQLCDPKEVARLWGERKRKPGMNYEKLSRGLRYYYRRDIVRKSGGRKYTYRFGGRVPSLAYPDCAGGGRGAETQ
Summary of the method: as §1

[7] = target: T5, ELF3 (Homo sapiens, UniProt P78545 1-371); conditions: protein: recombinant; tags: N-terminal GST; dsDNA, one strand shown
T5 sequence: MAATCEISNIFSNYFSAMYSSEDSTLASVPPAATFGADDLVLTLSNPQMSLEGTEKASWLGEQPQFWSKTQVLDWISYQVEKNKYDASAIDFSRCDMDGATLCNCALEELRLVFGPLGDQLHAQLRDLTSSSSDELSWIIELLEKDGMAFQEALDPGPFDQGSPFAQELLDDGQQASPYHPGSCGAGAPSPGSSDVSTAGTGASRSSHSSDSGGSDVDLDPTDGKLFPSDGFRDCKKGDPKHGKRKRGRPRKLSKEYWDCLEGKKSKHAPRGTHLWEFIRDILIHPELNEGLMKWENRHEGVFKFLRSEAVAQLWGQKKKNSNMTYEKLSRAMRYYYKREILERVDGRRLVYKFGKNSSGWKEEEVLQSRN
Summary of the method: as §1

[8] = target: ETV1 (Homo sapiens, UniProt P50549 1-477); conditions: protein: recombinant; tags: N-terminal GST; dsDNA, one strand shown
ETV1, sequence (P50549 whole entry): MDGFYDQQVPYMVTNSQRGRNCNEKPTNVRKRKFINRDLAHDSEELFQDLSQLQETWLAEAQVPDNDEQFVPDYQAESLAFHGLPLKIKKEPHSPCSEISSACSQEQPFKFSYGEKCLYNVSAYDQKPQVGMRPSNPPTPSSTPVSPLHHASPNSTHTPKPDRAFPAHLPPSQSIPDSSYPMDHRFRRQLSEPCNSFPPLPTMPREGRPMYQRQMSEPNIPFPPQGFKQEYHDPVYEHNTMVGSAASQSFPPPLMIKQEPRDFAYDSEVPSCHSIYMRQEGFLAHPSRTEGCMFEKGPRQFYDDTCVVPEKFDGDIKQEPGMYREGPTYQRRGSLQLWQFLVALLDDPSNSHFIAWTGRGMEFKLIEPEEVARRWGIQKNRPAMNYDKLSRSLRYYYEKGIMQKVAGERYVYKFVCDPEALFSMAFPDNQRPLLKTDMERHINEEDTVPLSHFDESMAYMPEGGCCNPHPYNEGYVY
Summary of the method: as §1

[9] = target: T6, ERF (Homo sapiens, UniProt P50548 1-548); conditions: protein: recombinant; tags: N-terminal GST; dsDNA, one strand shown
T6 sequence: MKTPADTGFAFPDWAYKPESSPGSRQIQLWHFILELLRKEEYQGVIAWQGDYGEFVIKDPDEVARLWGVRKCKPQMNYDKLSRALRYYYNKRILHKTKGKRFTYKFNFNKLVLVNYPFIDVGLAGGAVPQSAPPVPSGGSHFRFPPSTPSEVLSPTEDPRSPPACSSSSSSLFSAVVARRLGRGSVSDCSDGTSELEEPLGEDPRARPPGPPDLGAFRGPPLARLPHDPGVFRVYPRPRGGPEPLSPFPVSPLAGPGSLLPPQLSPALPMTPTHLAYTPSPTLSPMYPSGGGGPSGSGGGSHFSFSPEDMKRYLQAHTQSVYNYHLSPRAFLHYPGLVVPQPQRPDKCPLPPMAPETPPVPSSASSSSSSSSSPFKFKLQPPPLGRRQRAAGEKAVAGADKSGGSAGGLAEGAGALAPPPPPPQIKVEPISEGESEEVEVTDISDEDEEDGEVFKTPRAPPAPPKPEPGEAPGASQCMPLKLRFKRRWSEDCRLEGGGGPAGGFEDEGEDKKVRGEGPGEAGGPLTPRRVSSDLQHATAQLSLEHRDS
Summary of the method: as §1

[10] = target: T7, ETV3L (Homo sapiens, UniProt Q6ZN32 1-361); conditions: protein: recombinant; tags: N-terminal GST; dsDNA, one strand shown
T7 sequence: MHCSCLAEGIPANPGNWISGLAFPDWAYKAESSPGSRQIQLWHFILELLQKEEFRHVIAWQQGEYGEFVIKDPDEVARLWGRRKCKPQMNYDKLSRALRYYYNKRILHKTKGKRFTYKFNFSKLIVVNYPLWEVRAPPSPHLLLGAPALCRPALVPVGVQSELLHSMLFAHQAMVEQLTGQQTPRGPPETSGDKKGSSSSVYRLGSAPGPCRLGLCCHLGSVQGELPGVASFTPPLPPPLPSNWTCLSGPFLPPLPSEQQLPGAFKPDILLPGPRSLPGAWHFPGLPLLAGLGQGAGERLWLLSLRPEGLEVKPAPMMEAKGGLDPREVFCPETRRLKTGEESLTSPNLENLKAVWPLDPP
Summary of the method: as §1

[11] = target: T8, ETS2 (Homo sapiens, UniProt P15036 1-469); conditions: protein: recombinant; tags: N-terminal GST; dsDNA, one strand shown
T8 sequence: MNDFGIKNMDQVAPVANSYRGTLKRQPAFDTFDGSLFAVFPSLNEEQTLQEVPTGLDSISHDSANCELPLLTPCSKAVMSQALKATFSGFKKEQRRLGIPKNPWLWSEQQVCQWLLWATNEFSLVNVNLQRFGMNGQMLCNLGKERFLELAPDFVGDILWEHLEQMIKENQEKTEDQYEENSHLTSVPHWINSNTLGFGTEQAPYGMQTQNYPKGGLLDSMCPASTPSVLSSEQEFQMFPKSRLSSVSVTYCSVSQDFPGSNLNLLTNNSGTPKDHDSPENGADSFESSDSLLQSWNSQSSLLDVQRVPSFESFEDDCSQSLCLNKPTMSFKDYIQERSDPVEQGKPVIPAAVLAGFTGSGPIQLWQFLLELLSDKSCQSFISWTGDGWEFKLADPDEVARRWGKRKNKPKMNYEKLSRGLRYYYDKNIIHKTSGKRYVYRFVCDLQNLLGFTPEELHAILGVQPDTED
Summary of the method: as §1

[12] = target: T9, SPDEF (Homo sapiens, UniProt O95238 1-335); conditions: protein: recombinant; tags: N-terminal GST; dsDNA, one strand shown
T9 sequence: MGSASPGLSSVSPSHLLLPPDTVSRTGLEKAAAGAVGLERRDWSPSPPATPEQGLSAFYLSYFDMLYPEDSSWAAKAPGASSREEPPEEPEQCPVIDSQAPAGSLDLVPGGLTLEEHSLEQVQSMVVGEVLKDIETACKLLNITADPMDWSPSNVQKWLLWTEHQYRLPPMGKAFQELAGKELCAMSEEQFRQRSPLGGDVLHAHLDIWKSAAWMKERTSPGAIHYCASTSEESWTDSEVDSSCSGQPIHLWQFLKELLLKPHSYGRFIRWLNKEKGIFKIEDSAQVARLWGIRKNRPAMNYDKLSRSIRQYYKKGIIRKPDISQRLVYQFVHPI
Summary of the method: as §1

[13] = target: T10, ETV7 (Homo sapiens, UniProt Q9Y603 1-341); conditions: protein: recombinant; tags: N-terminal GST; dsDNA, one strand shown
T10 sequence: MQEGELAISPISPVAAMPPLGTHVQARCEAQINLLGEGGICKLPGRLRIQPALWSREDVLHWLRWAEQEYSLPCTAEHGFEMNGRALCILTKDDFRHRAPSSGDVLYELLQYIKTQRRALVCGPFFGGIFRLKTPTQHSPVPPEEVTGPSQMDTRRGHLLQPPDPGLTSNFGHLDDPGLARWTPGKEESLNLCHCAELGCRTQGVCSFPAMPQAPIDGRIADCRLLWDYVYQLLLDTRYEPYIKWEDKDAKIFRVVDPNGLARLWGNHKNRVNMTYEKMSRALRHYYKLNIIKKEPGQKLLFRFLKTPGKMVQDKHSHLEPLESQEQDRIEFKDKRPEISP
Summary of the method: as §1

[14] = target: T11, ELF5 (Homo sapiens, UniProt Q9UKW6-2 1-255); conditions: protein: recombinant; tags: N-terminal GST; dsDNA, one strand shown
T11 sequence: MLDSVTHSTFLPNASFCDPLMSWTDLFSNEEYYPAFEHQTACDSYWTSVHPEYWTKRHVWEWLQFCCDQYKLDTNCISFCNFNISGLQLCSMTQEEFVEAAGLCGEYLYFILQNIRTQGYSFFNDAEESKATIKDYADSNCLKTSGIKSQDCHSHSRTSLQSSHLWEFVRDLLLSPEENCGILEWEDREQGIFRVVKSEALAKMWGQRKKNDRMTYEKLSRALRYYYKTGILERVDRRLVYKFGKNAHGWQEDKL
Summary of the method: as §1

[15] = target: ELF4 (Homo sapiens, UniProt Q99607 1-663); conditions: protein: recombinant; tags: N-terminal GST; dsDNA, one strand shown
ELF4, sequence (Q99607 whole entry): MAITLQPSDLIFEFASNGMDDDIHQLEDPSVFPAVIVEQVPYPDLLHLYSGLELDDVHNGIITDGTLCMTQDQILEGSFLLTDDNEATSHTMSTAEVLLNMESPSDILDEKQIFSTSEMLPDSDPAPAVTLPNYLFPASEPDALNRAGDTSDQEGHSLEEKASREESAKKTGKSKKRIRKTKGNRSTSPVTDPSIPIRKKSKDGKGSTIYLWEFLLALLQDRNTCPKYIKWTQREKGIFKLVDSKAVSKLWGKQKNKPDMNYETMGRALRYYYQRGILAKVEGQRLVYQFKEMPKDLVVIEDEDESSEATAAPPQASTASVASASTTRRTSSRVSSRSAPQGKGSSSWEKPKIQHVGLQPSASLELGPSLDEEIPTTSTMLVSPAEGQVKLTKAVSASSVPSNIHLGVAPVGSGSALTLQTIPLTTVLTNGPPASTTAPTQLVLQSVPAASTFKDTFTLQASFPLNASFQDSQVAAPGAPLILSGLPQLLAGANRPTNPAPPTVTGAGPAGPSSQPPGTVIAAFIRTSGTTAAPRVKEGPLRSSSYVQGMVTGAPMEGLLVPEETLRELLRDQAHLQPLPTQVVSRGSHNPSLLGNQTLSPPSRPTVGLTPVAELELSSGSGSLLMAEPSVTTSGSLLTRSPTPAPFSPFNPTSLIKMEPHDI
Summary of the method: as §1

[16] = target: T12, ETV3 (Homo sapiens, UniProt P41162-2 1-143); conditions: protein: recombinant; tags: N-terminal GST; dsDNA, one strand shown
T12 sequence: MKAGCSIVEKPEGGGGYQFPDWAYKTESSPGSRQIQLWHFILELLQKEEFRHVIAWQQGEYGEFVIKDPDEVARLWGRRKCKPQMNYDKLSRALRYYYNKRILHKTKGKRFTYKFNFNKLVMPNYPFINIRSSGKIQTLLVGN
Summary of the method: as §1

[17] = target: ETV6 (Homo sapiens, UniProt P41212 1-452); conditions: protein: recombinant; tags: N-terminal GST; dsDNA, one strand shown
ETV6, sequence (P41212 whole entry): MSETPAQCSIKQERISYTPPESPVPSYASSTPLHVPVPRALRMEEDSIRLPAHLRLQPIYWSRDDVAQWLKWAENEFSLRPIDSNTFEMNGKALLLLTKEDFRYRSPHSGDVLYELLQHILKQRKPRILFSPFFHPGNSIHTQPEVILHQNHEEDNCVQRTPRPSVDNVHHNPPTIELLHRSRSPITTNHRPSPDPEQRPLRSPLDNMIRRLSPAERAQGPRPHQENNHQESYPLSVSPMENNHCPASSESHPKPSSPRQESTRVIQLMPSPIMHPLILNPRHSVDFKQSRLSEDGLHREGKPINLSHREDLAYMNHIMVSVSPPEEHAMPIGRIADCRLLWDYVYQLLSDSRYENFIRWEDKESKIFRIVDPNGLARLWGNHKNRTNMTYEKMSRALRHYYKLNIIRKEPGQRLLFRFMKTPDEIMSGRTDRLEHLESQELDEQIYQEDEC
Summary of the method: as §1

Sequence	binding signal [1]	binding signal [2]	binding signal [3]	binding signal [4]	binding signal [5]	binding signal [6]	binding signal [7]	binding signal [8]	binding signal [9]	binding signal [10]	binding signal [11]	binding signal [12]	binding signal [13]	binding signal [14]	binding signal [15]	binding signal [16]	binding signal [17]
TCGCGC	1.03 fold enrichment (6-mer frequency, TF over GST control)	1.02 fold enrichment (6-mer frequency, TF over GST control)	1.1 fold enrichment (6-mer frequency, TF over GST control)	1.25 fold enrichment (6-mer frequency, TF over GST control)	1.03 fold enrichment (6-mer frequency, TF over GST control)	1.08 fold enrichment (6-mer frequency, TF over GST control)	1.05 fold enrichment (6-mer frequency, TF over GST control)	1.13 fold enrichment (6-mer frequency, TF over GST control)	1.12 fold enrichment (6-mer frequency, TF over GST control)	1.02 fold enrichment (6-mer frequency, TF over GST control)	1.12 fold enrichment (6-mer frequency, TF over GST control)	1.14 fold enrichment (6-mer frequency, TF over GST control)	1.23 fold enrichment (6-mer frequency, TF over GST control)	1.03 fold enrichment (6-mer frequency, TF over GST control)			
CACAAA	1.09 fold enrichment (6-mer frequency, TF over GST control)	1.11 fold enrichment (6-mer frequency, TF over GST control)	1.02 fold enrichment (6-mer frequency, TF over GST control)	1.07 fold enrichment (6-mer frequency, TF over GST control)		1.09 fold enrichment (6-mer frequency, TF over GST control)	1.1 fold enrichment (6-mer frequency, TF over GST control)	1.03 fold enrichment (6-mer frequency, TF over GST control)	1.18 fold enrichment (6-mer frequency, TF over GST control)	1.16 fold enrichment (6-mer frequency, TF over GST control)	1.16 fold enrichment (6-mer frequency, TF over GST control)	1.12 fold enrichment (6-mer frequency, TF over GST control)	1.01 fold enrichment (6-mer frequency, TF over GST control)	1.1 fold enrichment (6-mer frequency, TF over GST control)	1.11 fold enrichment (6-mer frequency, TF over GST control)	1.09 fold enrichment (6-mer frequency, TF over GST control)	1.08 fold enrichment (6-mer frequency, TF over GST control)
